# Compounds without any hit were thinned out: in the full panel of roughly 83,000, 20% have a hit.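 Values shown are percent growth following 48 h exposure of cells in 96-well plates to a single concentration of compound; below 10 was considered active.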 Unmarked numbers belong to inactive results. Active and inactive are the calls of the source.
# System: HCT-116 colon
# Assay: NCI-60 one-dose screen, 48 h (100 = growth as untreated, 0 = no growth, -100 = all killed)
# Details: 10 µM unless noted
# Protocol: Growth inhibition of the HCT-116 human tumor cell line is measured as a screen for anti-cancer activity. Cells are grown in 96 well plates and exposed to the test compound for 48 hours. Compounds are tested at a single concentration, which is 10^-5 M for most compounds. The reported endpoint is percent growth (GI% or GIPRCNT), where numbers from 0 - 100% represent growth inhibition, and numbers from -100% - 0 represent cell death. For example, a value of 40 represents 60% growth inhibition. A value of 0 means no net growth occurred over the course of the experiment. A value of -40 indicates 40% of cells at the beginning of the experiment died by the end of the experiment. A value of -100 means all cells are dead at the end of the experiment.
# NCI-60 Human Tumor Cell Lines Screen was performed using the standard one-dose NCI protocol, which is described in more detail at https://dtp.cancer.gov/discovery_development/nci-60/default.htm.
# Compounds with GIPRCNT values below 10 were considered active. Activity score was based on GIPRCNT using the following formula: […]
# Score is 0 for GIPRCNT values of 100 or above, 50 for GIPRCNT values of 0, and 100 for GIPRCNT values of -100.
row,SMILES,growth
1,CCCNC(=O)Oc1ccc(/C(=C(/C)Cc2ccc(OC)cc2)c2ccc(OCCN3CCCC3)cc2)cc1,48.8%
2,Cc1nnc(/N=C2\NC(=O)/C(=C/C=C/c3ccccc3)S2)s1,36.9%
3,Cc1ccc(C(=O)C(Br)C(Br)c2ccccc2)cc1 (stereo not given),-65.7% (active)
4,Clc1ccc(N/N=C/c2ccccn2)nc1,11.1%
5,C#CCCCCCCC[C@@H]1OC(=O)[C@H]([C@@H](C)CC)NC(=O)[C@H]([C@@H](C)CC)NC(=O)CC(=O)[C@@H]1C,93.4%
6,CCOC(=O)/C(C#N)=C(/CC)OCC,92%
7,COc1ccc(/C(=C(\c2ccccc2)[N+](=O)[O-])c2ccc(OCCN3CCCC3)cc2)cc1,44.5%
8,COc1ccc2nc3cc(Cl)ccc3c(NCCCNC(C)=O)c2c1,21%
9,Nc1nc2cc(O)ccc2n2cc3c(F)cccc3c12,15.1%
10,Clc1ccc(N/N=C(/c2ccccc2)c2ccccn2)nc1,5.31% (active)
11,COC(=O)C1CC(=O)N(C(=O)Nc2ccc(Cl)cc2Cl)C1 (stereo not given),98.1%
12,C/C(=N\Nc1cccc(Cl)n1)c1ccccn1,10%
13,CN1CCN(Cc2ccc(NC(=O)c3cncc(C#Cc4c(N)ncc5ccc(F)cc45)c3)cc2C(F)(F)F)CC1,4.69% (active)
14,CCOc1ccc(/C=N/NC(=O)c2cccc3ccccc23)cc1OCC,103%
15,CCN(CC)C(=O)C1(C)CCCC2(C)c3cc(OC(C)=O)ccc3CCC12 (stereo not given),84.9%
16,O=C(/C=C1\C(=O)N(Cc2ccc([N+](=O)[O-])cc2)c2ccccc21)c1ccc(OCCN2CCCCC2)cc1,-91.2% (active)
17,O=C1/C(=C/c2ccc(Cl)cc2)CCC/C1=C\c1ccc(Cl)cc1,-42.6% (active)
18,Cc1c(CN(C)C)cc(C(C)C)cc1C(C)C,104%
19,CC(=O)Oc1cc2ccccc2cc1C(C)C,97.1%
20,Oc1ccc(Br)cc1/C=N/NC(=S)NC12CC3CC(CC(C3)C1)C2,8.08% (active)

row,SMILES,growth
1,COC(c1ccccc1)C(Br)C(=O)c1ccccc1 (stereo not given),87.7%
2,Cc1ccc(NC(=O)CCl)cc1Cl,106%
3,O=C(Nc1cccc(Cn2c(=O)[nH]c3ccc(Oc4ncccn4)cc3c2=O)c1)c1cccc(F)c1,70.8%
4,COc1ccc(CN2C(=O)/C(=C\C(=O)c3ccc(OCCN4CCCC4)cc3)c3ccccc32)cc1,18.5%
5,O=C(/C=C/c1cccc(O)c1)c1cccc(-n2cc(-c3ccc(Cl)cc3)[nH]c2=O)c1,-85.2% (active)
6,COc1cc2ncnc(-n3ncc4cc(NC(=O)Nc5ccc(Cl)c(Cl)c5)ccc43)c2cc1OC,23.9%
7,Cc1ncc(C(=O)Nc2ccc(CN3CCN(C)CC3)c(C(F)(F)F)c2)cc1C#Cc1cnc(NC2CC2)c2ncccc12,-90% (active)
8,CCOC(=O)CNS(=O)(=O)CC(=O)c1ccccc1,103%
9,CC(=O)CCS(=O)c1ccccc1 (stereo not given),102%
10,CNc1nc2ncn(C)c2c(=O)[nH]1,100%
11,CCN(CC)CCCC(C)Nc1c(C)cnc2cc(Cl)c(C)cc12 (stereo not given),56.9%
12,COc1cc2c(c(OC)c1OC)C(=O)CC(c1cccc(C(=O)Nc3cccc(Br)c3)c1)O2 (stereo not given),58.1%
13,CCCC(=O)NNc1[nH]c(-c2ccc(OC)cc2)cc1C(=O)OCC,109%
14,C/C(=N\Nc1ccc(Cl)cn1)c1ccccn1,1.21% (active)
15,CC(C)CSc1nc(-c2ccc(F)cc2)c(C#N)c(N2CCCCC2)n1,89.5%
16,CC(C)(CNC1CCCCC1)OC(=O)c1ccccc1,103%
17,O=C(O)CS(=O)c1ccc(Cl)cc1 (stereo not given),97.6%
18,CC(=O)C(CO)C(=O)Nc1ccccc1 (stereo not given),106%
19,CCOC(=O)c1c(C)oc2ncnc(Nc3ccc(NC(=O)Nc4cccc(Cl)c4)cc3)c12,50.8%
20,COC(=O)/C=C1/CCCCC1(C)C(=O)OC (stereo not given),95.7%

# Reference: PubChem BioAssay (NCI)
